# Test results from PubChem BioAssay (NCI).
# Compounds without any hit were thinned out: in the full panel of roughly 83,000, 20% have a hit.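 Note: values are percent growth. 100 is the growth of untreated cells, values between 100 and 0 indicate rising inhibition; between -100 and 0 indicates cell death.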 The source made the active and inactive calls. How the source made its calls: active means growth percent below 10; inactive means the rest.
# Tested on: HL-60(TB) leukemia
# Assay: NCI-60 one-dose screen, 48 h (100 = growth as untreated, 0 = no growth, -100 = all killed)
# Details: 10 µM unless noted
row,Compound,growth
1,CCN(CC)CCC(=O)c1ccc(OC)c2ccccc12,44.2% (inactive)
2,COc1cc(C2C(C#N)=C(N)Oc3cc(O)ccc32)cc(OC)c1OC (stereo not given),-26% (active)
3,CCOC(=O)c1c(C)nc2c(c1N)/C(=C/c1cc(OC)c(OC)c(OC)c1)C(=O)N2c1ccc(OC)cc1,28.2% (inactive)
4,CN=S(=O)(OCCCCCOS(=O)(=NC)c1ccc(C)cc1)c1ccc(C)cc1 (stereo not given),70.7% (inactive)
5,COc1ccc(C2=NN(C(=O)c3cc(-c4ccc(C)cc4)nc4ccccc34)C(c3cc(-c4ccccc4)nn3-c3ccccc3)C2)cc1 (stereo not given),90.6% (inactive)
6,C=CC(C)C(C)(C)O (stereo not given),97.7% (inactive)
7,COc1cc(/C=C2\CCCC3C2=Nc2ccccc2NC3c2cc(OC)c(OC)c(OC)c2)cc(OC)c1OC (stereo not given),1.55% (active)
8,CCOC(=O)C1=C(C)N2C(=NC3=C(CCCC/C3=C\c3cc(OC)c(OC)c(OC)c3)C2c2cc(OC)c(OC)c(OC)c2)S1 (stereo not given),49.9% (inactive)
9,O=C(Cn1cc(CN2CCN(c3ccnc4cc(Cl)ccc34)CC2)nn1)Nc1cccc([N+](=O)[O-])c1,102% (inactive)
10,O=c1[nH]c(=S)[nH]c(O)c1/C=C1\C=Nc2ccccc21,90.4% (inactive)
11,COC(=O)CCC/C=C\C[C@H]1C=CC(=O)/C1=C/C[C@@H](O)CCc1cccc(C(F)(F)F)c1,-18.2% (active)
12,CC(C)(C)c1ccc(C2CC(=O)C3=C(C2)Nc2ccccc2N(C(=O)c2ccccc2Cl)C3c2ccc(F)cc2)cc1 (stereo not given),-19.8% (active)
13,CN1CCN(c2ccc(NC3=C(Cl)C(=O)c4ncccc4C3=O)cc2C(F)(F)F)CC1,-16.2% (active)
14,O=C1CC(c2ccc(O)c(O)c2)Oc2cc(O)c([C@@H]3O[C@H](CO)[C@@H](O)[C@H](O)[C@H]3O)c(O)c21 (stereo not given in full),99.6% (inactive)
15,CC1=NN(c2ccc(Cl)cc2)CC1(C)N=O (stereo not given),38.5% (inactive)
16,COc1cc2nccc(Oc3ccc(NC(=O)C4(C(=O)Nc5ccc(F)cc5)CC4)cc3)c2cc1Oc1ccc(N)cn1,22.9% (inactive)
17,CSC1=Nc2c(c(C)c(-c3ccccc3)n2CCCN2CCCCC2)C2=NC(=O)C[C@H](C)N12,-33.2% (active)
18,CC/C=C\C/C=C\C[C@H](O)C/C=C1/C(=O)C=C[C@H]1C/C=C\CCC(=O)OC,1.46% [8.25 µM] (active)
19,C/C(=N\NC(=S)Nc1ccccc1)c1ccccn1,3.23% (active)
20,OCCc1ccc(Cl)cc1,104% (inactive)

row,Compound,growth
1,Cc1cc(C)c(S(=O)(=O)N2CCN(c3cc4c(cc3F)c(=O)c(C(=O)O)cn4C3CC3)CC2)c(C)c1,8.72% (active)
2,CCn1cc(C2=C(c3cn(C)c4ncccc34)C(=O)NC2=O)c2cccnc21,89.8% (inactive)
3,COc1cccc(-c2cc(-c3cccc(NS(C)(=O)=O)c3)nc(N)c2C#N)c1O,2.21% (active)
4,C#Cc1ccc(-n2c(/C=C/c3ccc4ccccc4c3)nc3ncccc3c2=O)cc1,-2.99% (active)
5,O=C(c1nc2ccccc2[nH]1)C1[C@@H](c2cccc(O)c2)C2CC3CCCCC3N2[C@@]12C(=O)Nc1cc(Cl)ccc12 (stereo not given in full),6.59% (active)
6,C#CCOc1ccc(C2=NN(C)C3N=C(Cl)c4ncn(C)c4N23)cc1OCC#C (stereo not given),98.6% (inactive)
7,N[C@@H]1CCCN(c2c(/C=C3\SC(=O)NC3=O)cccc2-c2ccccc2)C1,26.5% (inactive)
8,O=C1NC(=O)C(Cc2ccc(OCc3ccc(-c4cc(F)c(F)c(F)c4)cc3)cc2)S1 (stereo not given),106% (inactive)
9,O=C(/C=C/c1ccc(Cl)cc1)c1cccc(OCCCOc2cccc(C(=O)/C=C/c3ccc(Cl)cc3)c2)c1,96.2% (inactive)
10,COc1ccc2cc(-c3nc4ccccc4s3)c(Cl)nc2c1OC,91.4% (inactive)
11,Cc1ccc(C(=O)Nc2ccccc2N)cc1,-19.5% (active)
12,BrC(Br)(Br)c1cnc2ccccc2n1,-38.1% (active)
13,COc1ccc2nc3cc(Cl)ccc3c(N3CCN(c4ccnc(Nc5ccc(F)cc5)n4)CC3)c2c1,52.5% (inactive)
14,N#Cc1cnc2cc(OC[C@H](O)CO)c(NC(=O)CC3CSSC3)cc2c1Nc1ccc(OCc2cccc(F)c2)c(Cl)c1,-83.4% (active)
15,O=C1/C(=C/c2ccc3c(c2)OCO3)SC(=S)N1C1c2ccccc2Oc2ccccc21,86.1% (inactive)
16,NS(=O)(=O)Oc1ccc(-c2sc3cc(O)ccc3c2C(=O)c2ccc(OCCN3CCCCC3)cc2)cc1,47.7% (inactive)
17,O=C(CSc1ncccc1C(=O)O)Nc1ccc(Oc2ccccc2)cc1,87.5% (inactive)
18,COc1cc(CNCCCN2C(=O)c3ccc4c5c(ccc(c35)C2=O)C(=O)N(CCCNCc2cc(OC)c(OC)c(OC)c2)C4=O)cc(OC)c1OC,-35.8% (active)
19,O=C(Nc1ccc(Cl)c(Cl)c1)Nc1c(Oc2ccc(Cl)c(Cl)c2)ccc(Cl)c1S(=O)(=O)O,4.23% (active)
20,CN(C)Cc1ccc(C(=O)Nc2ccc3ncnc(Nc4ccc(Oc5cccc(F)c5)c(Cl)c4)c3c2)cc1,-41.7% (active)
